Screening data: PubChem, several laboratories
M1 ag: M1 muscarinic receptor agonists, primary screen, CHO-M1 cells, Fluo-4 calcium, agonist mode; Fluo-4 calcium fluorescence; hits give high values; B-score at 10 µM; 3% of 64,000 active;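 active means fluorescence rise, raw or as B-score row- and column-corrected plate score, outside the 99.7% band of its plate's samples, either direction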
mHtt clearance: clearance of mutant huntingtin inclusions, primary screen, imaging, HeLa Exon1htt(103Q)mCFP, confocal imaging; inhibition, % at 1.5 µM; 0.42% of 47,000 active; aggregate imaging; zero = plate's median compound well;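 active means inhibition of aggregate fluorescence above about 70%, also judged a hit by eye on the cell image, limit read from the data, passing the limit was not always enough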;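 further: cells exposed to compound for three days before fixation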
D1 mod: D1 CRE-luciferase signal change, two-sided – cell-based, HEK293 D1, dopamine EC30, D1 allosteric modulator project, primary screen; B-score at 10 µM; 5.9% of 58,000 active; AID 641, 2007; dopamine EC30 potentiation; actives deviate in either direction;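 active means luminescence count or its row- and column-corrected plate score outside the 99.7% band of the plate's sample wells, on either side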
Target sequence (P21728 whole entry, looked up): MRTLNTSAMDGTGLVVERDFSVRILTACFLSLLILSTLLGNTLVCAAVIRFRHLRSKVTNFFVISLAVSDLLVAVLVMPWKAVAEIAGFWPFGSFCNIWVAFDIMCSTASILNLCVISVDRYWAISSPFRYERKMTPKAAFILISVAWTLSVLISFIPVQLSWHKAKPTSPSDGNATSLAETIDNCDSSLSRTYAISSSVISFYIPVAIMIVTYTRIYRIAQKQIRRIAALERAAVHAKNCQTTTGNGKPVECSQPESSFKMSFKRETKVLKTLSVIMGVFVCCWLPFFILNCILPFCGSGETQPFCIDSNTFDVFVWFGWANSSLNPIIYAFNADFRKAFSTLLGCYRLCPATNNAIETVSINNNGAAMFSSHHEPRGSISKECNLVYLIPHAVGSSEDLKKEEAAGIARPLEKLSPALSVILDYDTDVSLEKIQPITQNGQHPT
M1 antag: antagonists of rat M1 muscarinic receptor; CHO-M1 cells, Fluo-4 calcium, ACh EC80 antagonist mode; hits give low values; B-score at 10 µM; 3.4% of 64,000 active; AID 628, 2007;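 active means calcium fluorescence response, raw or row-and-column corrected B-score, differing from the plate sample mean either way at a set confidence level, mostly lower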
Numbers stand for hits. This is a sample that favours compounds with a hit; in the whole collection about 9.1% have one here.

What do the screens show for `CCOc1ccc(S(=O)(=O)Nc2ccc(Cl)cn2)c(C)c1C`?
M1 ag: inactive; mHtt clearance: inactive; D1 mod: -2.6; M1 antag: inactive

How did c1ccc(Cc2nnc3sc(-c4ccc5c(c4)OCO5)nn23)cc1 do in these assays?
M1 ag: inactive; mHtt clearance: inactive; D1 mod: 6.2; M1 antag: inactive

How did O=C(CCn1c(=S)[nH]c2cc3c(cc2c1=O)OCO3)N1CCN(C2CCCCC2)CC1 do in these assays?
M1 ag: inactive; mHtt clearance: inactive; D1 mod: inactive; M1 antag: inactive

How did CCn1cc(C(=O)NCc2ccc3c(c2)OCO3)c(=O)c2ccc(C)nc21 do in these assays?
M1 ag: inactive; D1 mod: 4.3; M1 antag: inactive

How did COC(=O)c1sccc1NC(=O)c1ccoc1C do in these assays?
M1 ag: inactive; mHtt clearance: inactive; D1 mod: inactive; M1 antag: inactive

What do the screens show for `COc1ccc(-c2cc(O)cc(O)c2)cc1`?
M1 ag: inactive; D1 mod: inactive; M1 antag: inactive

What do the screens show for `N#Cc1c(NC(=O)Cn2cnc3ccccc3c2=O)oc(-c2ccccc2)c1-c1ccccc1`?
M1 ag: inactive; D1 mod: -4.7; M1 antag: inactive

What do the screens show for `CCCc1nc(SCC(=O)Nc2cc(C)on2)c2ccccc2n1`?
M1 ag: inactive; D1 mod: inactive; M1 antag: inactive

What do the screens show for `Cn1c(=O)n(Cc2ccc(Cl)cc2)c(=O)c2c1nc1n2CCN1Cc1ccco1`?
M1 ag: -2.3; mHtt clearance: inactive; D1 mod: inactive; M1 antag: inactive

How did Cc1sc2ncnc(Sc3nnnn3-c3ccccc3)c2c1C do in these assays?
M1 ag: inactive; mHtt clearance: inactive; D1 mod: -4.8; M1 antag: inactive

What do the screens show for `C=CCn1c(SCC(=O)Nc2c(C)cccc2C)nnc1-c1cnccn1`?
M1 ag: inactive; D1 mod: inactive; M1 antag: inactive

How did Nc1cc(Cl)ccc1Oc1ccccc1 do in these assays?
mHtt clearance: inactive

How did CCC(=O)N1CCc2cc(Br)cc(S(=O)(=O)N3CCN(c4ccccn4)CC3)c21 do in these assays?
M1 ag: inactive; M1 antag: inactive

What do the screens show for `O=C(CN1C(=O)c2ccccc2C1=O)NCC1COc2ccccc2O1` (configuration not stated)?
M1 ag: inactive; D1 mod: inactive; M1 antag: 1.2

What do the screens show for `Cc1ccc(NCc2nc3ccccc3n2C)cc1`?
M1 ag: inactive; D1 mod: -4.1; M1 antag: inactive

What do the screens show for `CCOC(=O)c1c(NC(=O)CSc2n[nH]c(CNc3ccccc3)n2)sc(C)c1C`?
mHtt clearance: inactive

What do the screens show for `[N-]=[N+]=CC(=O)c1ccnc(C(=O)C=[N+]=[N-])c1`?
M1 ag: inactive; mHtt clearance: inactive; D1 mod: inactive; M1 antag: 1.6

Results for CCOc1cc(CNc2ccc3[nH]c(=O)[nH]c3c2)ccc1OCC(=O)NC(C)(C)C ?
M1 ag: 7.4; mHtt clearance: inactive; D1 mod: inactive; M1 antag: inactive

Results for COc1ccc2nc(C)c(C(=O)OCCN(C)C)cc2c1 ?
M1 ag: inactive; D1 mod: inactive; M1 antag: inactive

What do the screens show for `N#CC(c1ccc(Cl)cc1)c1ccc(Cl)nn1` (configuration not stated)?
mHtt clearance: inactive

Results for Cc1cccc(C)c1NC(=O)C(=O)NCc1ccccn1 ?
mHtt clearance: inactive

What do the screens show for `Cc1ccc(CN(c2ccc(C(=O)Nc3cccnc3)cc2)S(C)(=O)=O)cc1`?
mHtt clearance: inactive

What do the screens show for `Cc1cc(/C=c2/sc3nc4ccccc4n3c2=O)c(C)n1-c1ccccn1`?
M1 ag: inactive; D1 mod: -6.8; M1 antag: inactive

How did N#CC(c1nc2ccccc2nc1N1CCCCC1)S(=O)(=O)c1ccc(Cl)cc1 (configuration not stated) do in these assays?
M1 ag: inactive; D1 mod: -2.5; M1 antag: inactive

Results for CC1CCCCN1C(=O)/C(=C\c1ccccc1)c1ccccc1 (configuration not stated) ?
mHtt clearance: inactive

What do the screens show for `CCCCCc1c(C)nc(N2CCc3ccccc32)[nH]c1=O`?
M1 ag: inactive; mHtt clearance: inactive; D1 mod: inactive; M1 antag: 1.5

What do the screens show for `C=C(C)CSc1nc2c(c(=O)[nH]c(=O)n2C)n1Cc1ccccc1`?
M1 ag: inactive; D1 mod: 11; M1 antag: inactive
